27 molecules from PubChem BioAssay AID493030 (The Scripps Research Institute Molecular Screening Center, 2011) can be followed below.

SMILES strings stand for the structures. Out of some 2,300 compounds screened, about 1,500 (65%) were called active. So high a share suggests a set chosen from earlier hits. These entries were drawn from the full list. A number with no mark means an inactive call.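 Rule for the calls: active = mean inhibition over three repeats above a set limit taken from the earlier primary screen (cut at about 30% in these data); inactive = the rest.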

This assay deals with Platelet-activating factor acetylhydrolase 2, cytoplasmic (Homo sapiens) (UniProt Q99487). Briefly: inhibition of cytoplasmic PAF acetylhydrolase 2 – biochemical, fluorescence polarization, human, confirmation (AID 493030).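 Note: inhibitor blocks binding of rhodamine activity probe so polarization falls; 0% = enzyme with DMSO and 100% = wells lacking PAFAH2 protein.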 Particulars: recombinant PAFAH2, FP-rhodamine activity probe, at 3.39 µM, stronger effect = higher value. Background: In fluorescence polarisation assays a small probe gives low polarisation when free and higher when bound to something large.
Broadly, the inhibition is the percentage by which the read-out fell short of the control. For the molecule `O=C(OCc1nc2ccccc2[nH]1)C1CCCCC1`, the inhibition is 51.7% (active).
In the case of `Clc1ccccc1CSc1nnc(-c2ccco2)c(-c2ccco2)n1`, the inhibition is 16.4%.
Regarding `Cc1ccc(/C=C/C(=O)OCC(=O)NCc2ccc(Cl)cc2)o1`, the inhibition was 42.2% (active).
Regarding `Cc1cc(C)cc(NC(=O)COC(=O)c2cc(C)oc2C)c1`, the inhibition is 61.5% (active).
Regarding `O=C(COC(=O)c1ccccc1SCC(=O)NC1CCCCC1)NC1CCCCC1`, the inhibition was 73.7% (active).
Next, `O=C(NNC(=O)c1ccccc1O)c1ccccc1O`: 20.3%; `N#Cc1ccccc1Sc1ccccc1C(=O)OCC(=O)NC1CCCCC1`: 21.3%; `CC(=O)Oc1ccc(-c2nc3c(C)cccc3c(=O)o2)cc1`: 23.6%.
Consider `Cc1oc2cc(Br)c(O)c(Br)c2c1C(=O)c1ccccc1`, for which the inhibition was 49.5% (active).
The value for `Nc1ccc(C(=O)OCC(=O)NC2CCCc3ccccc32)cc1[N+](=O)[O-]` (configuration not stated) was 52.2% (active); that for `COc1ccc(C(=O)OCC(=O)NCCCc2ccccc2)cc1OC` was 53.5% (active); that for `COc1cccc(NC(=O)COC(=O)/C=C/c2ccco2)c1` was 77.9% (active).
Regarding `COCC1CCN(C(=O)c2ccc3oc(Cc4ccccc4)nc3c2)C1` (configuration not stated), the inhibition is 40.8% (active).
For `CCC(C)c1ccc(NC(=O)COC(=O)C2CCCC2)cc1` (configuration not stated), the inhibition is 21.6%.
Take `O=c1oc(-c2ccccc2NS(=O)(=O)c2ccc(Cl)cc2)nc2ccccc12`: the inhibition was 76.7% (active).
As for `CC(C)(C)c1csc(NC2=NS(=O)(=O)c3ccccc32)n1`, the inhibition was 29.4%.
As for `O=C(Nc1nnc(SCc2c(Cl)cccc2Cl)s1)c1cccc([N+](=O)[O-])c1`, the inhibition is 52% (active).
The value for `O=C(COC(=O)c1ccc2ncsc2c1)Nc1ccc(Cl)cc1` was 76.2% (active); that for `COc1ccc(C(=O)O/N=C(\N)Cc2ccc(Cl)cc2Cl)cc1OC` was 80.9% (active); that for `CCC(C)(C)c1ccc(Oc2ccc(NC(=O)COC(=O)C3=COCCO3)cc2)cc1` was 61.5% (active).
The value for `Cc1ccc(S(=O)(=O)N(C)C)cc1NC(=O)COC(=O)/C=C/c1cccs1` was 51.7% (active); that for `COc1ccc(/C=N/N(C)C2=NS(=O)(=O)c3ccccc32)cc1OC` was 9.39%; that for `O=C(COC(=O)c1cccs1)NCc1cccs1` was 45.9% (active).
In the case of `CCn1c(/C=N/NC(=O)c2ccc(OC)cc2)nc2ccccc21`, the inhibition is 6.41%.
As for `Cc1cc(C(=O)NNC(=O)c2ccccc2O)c(C)o1`, the inhibition is 23.2%.
Take `COc1ccccc1Nc1nc(N)nc(CSC(=S)N2CCOCC2)n1`: the inhibition is 26.7%.
Regarding `CN(C)S(=O)(=O)c1cccc(NC(=O)COC(=O)/C=C/c2cccs2)c1`, the inhibition was 58.5% (active).
